Measured values: PubChem BioAssay (Tox21)
Records with an inconclusive call do not appear. The source made the active and inactive calls. Unless noted, calls follow the shape of the dose curve; as a rule, active = well fitted curve in the direction sought with a large enough effect in the repeat runs; inconclusive = weak or mixed curves; inactive = no such curve, though single readings can be large; an effect the other way counts as inactive or inconclusive.

Assays:
[1] = qHTS assay to identify small molecule agonists of the vitamin D receptor (VDR) signaling pathway - cell viability counter screen (AID 743224); also: series mostly up to about 63 µM; nearly all actives have a fitted effect of over 50% in size
In short: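 VDR-bla cells, 4 h after plating, exposed to compounds for 16 h at 37C; viability then read in the same wells as CellTiter-Glo luminescence after 30 min at room temperature, following the bla FRET read.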

[2] = qHTS assay to identify small molecule antagonists of the vitamin D receptor (VDR) signaling pathway - cell viability counter screen (AID 743225); also: nearly all actives have a fitted effect of over 50% in size
In short: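 Luminescent cell viability (CellTiter-Glo) in VDR-bla HEK 293T cells after 16 h compound exposure at 37C in the presence of 3 nM final 1-alpha,25-dihydroxy vitamin D3.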

[3] = qHTS assay to identify small molecule agonists of the NFkB signaling pathway (AID 1159509; active = well fitted curve in the direction sought with a large enough effect in the signal ratio in the repeat runs, not every such curve was filed as active; the % refers to the signal ratio; also: series mostly up to about 61 µM)
In short: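 ME-180 NFkB-bla, 2,000 cells/well, overnight plating; cpd pinned in DMSO, 5 h 37 C; B/G FRET substrate 1.5 h RT; ex 405, em 460/530 nm.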

[4] = qHTS assay to identify small molecule agonists of the NFkB signaling pathway - cell viability counter screen (AID 1159515; calls by dose curve; also: series mostly up to about 61 µM; nearly all actives have a fitted effect of over 55% in size)
In short: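 NFkB-bla ME-180 cells, 2,000/well, plated overnight at 37 C; compound added for 5 hr at 37 C. Viability read in the same wells as the bla reporter, by CellTiter-Glo luminescence after 30 min at room temperature.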

[5] = qHTS assay to identify small molecule agonists of the endoplasmic reticulum stress response signaling pathway (AID 1159516; active = well fitted activation curve with a large enough effect in the signal ratio in the repeat runs, not every such curve was filed as active; the % refers to the signal ratio)
In short: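 CellSensor ESRE-bla HeLa cells, 1,500 per well, plated overnight, then exposed to compounds for 5 hr at 37 C. Beta-lactamase reporter read with LiveBLAzer B/G FRET substrate after 2 hr at room temperature, 405 nm excitation, 460 and 530 nm emission.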

[6] = qHTS assay to identify small molecule agonists of the endoplasmic reticulum stress response signaling pathway - cell viability counter screen (AID 1159517; calls by dose curve;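 also: HeLa cells carrying an ER stress response element beta-lactamase reporter; series mostly up to about 61 µM; nearly all actives have a fitted effect of over 50% in size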)
In short: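 CellTiter-Glo was added to wells already read for beta-lactamase FRET, and luminescence was recorded 30 min later. Cells: ESRE-bla HeLa, 1,500 per well, compound exposure 5 hr at 37 C.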

[7] = qHTS assay to identify small molecule antagonists of the retinoid-related orphan receptor gamma (ROR-gamma) signaling pathway - cell viability counter screen (AID 1159520); also: nearly all actives have a fitted effect of over 50% in size
In short: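 Tet-on ROR gamma CHO cells (1,000/well) were plated 4 hr, given compounds in DMSO for 2 hr at 37 C, then induced with 1 uM final doxycycline for 16 hr. Viability was read as ATP by CellTiter-Glo luminescence after 30 min.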

[8] = target: Nuclear receptor ROR-gamma (Homo sapiens) (UniProt P51449); test: qHTS assay to identify small molecule antagonists of the retinoid-related orphan receptor gamma (ROR-gamma) signaling pathway (AID 1159521)
In short: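 CHO cells expressing RORγ under a TET-on promoter, luciferase under RORE control. Dox 1 uM final, 16 h; compounds added 2 h prior. Luminescence decrease measured.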

[9] = qHTS assay to identify small molecule agonists of the AP-1 signaling pathway - cell viability counter screen (AID 1159525; calls by dose curve; also: nearly all actives have a fitted effect of over 55% in size)
In short: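 ME-180 AP-1-bla, 2500 cells/well, Opti-MEM + 0.5% dialyzed FBS; overnight 37 °C; cpd 15-pt titration, 5 h 37 °C; CellTiter-Glo 30 min RT; luminescence read; normalised to TOAB and DMSO controls.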

[10] = qHTS assay to identify small molecule agonists of the AP-1 signaling pathway (AID 1159526; calls by dose curve)
[11] = qHTS assay to identify small molecule antagonists of the retinoid acid receptor (RAR) signaling pathway - cell viability counter screen (AID 1159551); also: nearly all actives have a fitted effect of over 35% in size
In short: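 C3RL4 RARE-luciferase cells, 1,000/well, incubated overnight, then dosed with compound plus 1 uM retinol (final). After 6 hr at 37 C, viability read by CellTiter-Glo ATP luminescence following 30 min at room temperature.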

[12] = qHTS assay to identify small molecule antagonists of the retinoic acid receptor (RAR) signaling pathway (AID 1159552; also: nearly all actives have a fitted effect of over 50% in size)
In short: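 Readout: luciferase luminescence, 30 min post-reagent at RT. Setup: C3RL4 RARE reporter cells, compounds plus retinol 1 uM final, 6 hr incubation at 37 C and 5% CO2.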

[13] = qHTS assay to identify small molecule agonists of the retinoic acid receptor (RAR) signaling pathway (AID 1159553)
In short: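 C3RL4 RARE-luciferase cells were seeded at 1,000/well and grown overnight at 37 C, then exposed to compounds for 6 hr at 37 C, 5% CO2. Luciferase reagent was added and luminescence was read after 30 min at room temperature.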

[14] = qHTS assay to identify small molecule agonists of the RXR signaling pathway - cell viability counter screen (AID 1159529)
In short: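 Same-well viability check after the LiveBLAzer FRET read: CellTiter-Glo added, luminescence measured after 30 min at room temperature. Reporter HEK 293T cells had been treated with compounds for 16 hr following a 5 hr preincubation.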

[15] = qHTS assay to identify small molecule antagonists of the estrogen related receptor (ERR) signaling pathway - cell viability counter screen (AID 1224818); also: series mostly up to about 46 µM
In short: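 ERR cells, 2,000 per well, compound added after 6 h and incubated 17.5 h at 37 C. Viability read by CellTiter-Fluor fluorescence after a further 30 min at 37 C.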

[16] = qHTS assay to identify small molecule antagonists of the estrogen related receptor signaling pathway with the pleiotropic PPARgamma coactivator (PGC) cell viability counter screen (AID 1224822; also: series mostly up to about 46 µM)
In short: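 PGC/ERR cells rested 6 h, then compound-treated 17.5 h at 37 C. CellTiter-Fluor added for 30 min at 37 C, viability measured by fluorescence intensity.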

Measured: Potency

CCCCCCO
inactive: [1] | [2] | [3] | [4] | [5] | [6] | [7] | [8] | [9] | [10] | [11] | [12] | [13]

C=Cc1ccc(C)cc1
inactive: [1] | [2] | [3] | [4] | [5] | [6] | [7] | [8] | [9] | [10] | [14] | [11] | [12] | [13]

OCc1ccccc1
inactive: [1] | [2] | [3] | [4] | [5] | [6] | [7] | [8] | [9] | [10] | [14] | [12] | [13]

C=CCCCCCCCCC(=O)O
inactive: [1] | [2] | [3] | [4] | [5] | [6] | [7] | [8] | [9] | [10] | [14] | [11]

O=C(O)CCCCCCCCC(=O)O
inactive: [1] | [2] | [3] | [4] | [5] | [6] | [7] | [8] | [9] | [10] | [11] | [12] | [13]

CC(=O)CCC=C(C)C
inactive: [1] | [2] | [3] | [4] | [5] | [6] | [7] | [8] | [9] | [10] | [14] | [12] | [13]

CC(C)CCCCCCCOC(=O)CCCCC(=O)OCCCCCCCC(C)C
inactive: [1] | [2] | [3] | [4] | [5] | [6] | [7] | [8] | [9] | [10] | [11] | [12] | [13]

NCCN1CCNCC1
inactive: [1] | [2] | [3] | [4] | [5] | [6] | [7] | [8] | [9] | [10] | [14] | [12] | [13]

C=CCc1ccc(OC)c(OC)c1
inactive: [1] | [2] | [3] | [4] | [5] | [6] | [7] | [8] | [9] | [10]

CC(=O)CC(C)(C)O
inactive: [1] | [2] | [3] | [4] | [5] | [6] | [7] | [8] | [9] | [10] | [12] | [13]

COC(=O)c1cccnc1
inactive: [1] | [2] | [3] | [4] | [5] | [6] | [7] | [8] | [9] | [10] | [14] | [12] | [13]

CC(C)OC(=O)COc1ccc(Cl)cc1Cl
inactive: [1] | [2] | [3] | [4] | [5] | [6] | [7] | [8] | [9] | [10] | [11] | [12] | [13]

C[C@]12CCC(=O)C=C1CC[C@@H]1[C@@H]2[C@@H](O)C[C@@]2(C)[C@H]1CC[C@]2(O)C(=O)CO
inactive: [1] | [2] | [3] | [4] | [5] | [6] | [7] | [8] | [9] | [10] | [12] | [13] | [15] | [16]

CC1(C)S[C@@H]2[C@H](NC(=O)COc3ccccc3)C(=O)N2[C@H]1C(=O)O
inactive: [1] | [2] | [3] | [4] | [5] | [6] | [7] | [8] | [9] | [10] | [14] | [12] | [13]

CCCCC(C=O)CC (configuration not stated)
inactive: [1] | [2] | [3] | [4] | [5] | [6] | [7] | [8] | [9] | [10] | [11] | [12] | [13]
